Measured values taken from PubChem BioAssay (Tox21).
Activity calls are given as the source filed them. Where a call stands in place of a potency, no number is given. Calls follow the shape of the full dose curve.

Each molecule was assayed against Gonadotropin-releasing hormone receptor (Homo sapiens) (UniProt P30968) (assay: Human gonadotropin-releasing hormone receptor (GnRHR) small molecule agonists, calcium flux assay in GnRHR-HEK293 cells (AID 1920063; also: nearly all actives have a fitted effect of over 35% in size)). Conditions: calcium flux fluorescence, agonist mode; series mostly up to 57.6 µM.
Sequence of Gonadotropin-releasing hormone receptor (Homo sapiens) (P30968 whole entry, looked up): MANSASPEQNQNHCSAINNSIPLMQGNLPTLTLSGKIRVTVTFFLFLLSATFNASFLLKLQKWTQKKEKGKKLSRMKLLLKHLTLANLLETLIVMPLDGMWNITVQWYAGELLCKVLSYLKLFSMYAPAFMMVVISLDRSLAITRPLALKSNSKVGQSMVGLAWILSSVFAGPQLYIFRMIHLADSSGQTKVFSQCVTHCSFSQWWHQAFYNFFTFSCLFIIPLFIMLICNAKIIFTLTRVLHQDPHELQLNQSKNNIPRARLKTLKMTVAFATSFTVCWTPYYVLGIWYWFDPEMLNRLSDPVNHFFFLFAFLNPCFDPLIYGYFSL
From the text: National Center for Advancing Translational Sciences [NCATS]
Division of Preclinical Innovation [DPI]
U.S. Environmental Protection Agency [EPA]
National Institutes of Environmental Health Sciences [NIEHS]
National Toxicology Program [NTP]
U.S. Food and Drug Administration [FDA]
Gonadotropin-releasing hormone receptor (GnRHR) is a G-protein-coupled receptor (GPCR) and acts (through phospholipase C) to increase intracellular inositol trisphosphate and then release intracellular calcium stores. Cell-based GnRHR-Hek293 calcium influx assay is using HEK293 cells that have been genetically engineered to express the human GnRHR, which activity can be measured by calcium signaling. A compound/drug can activate (agonist) GnRHR that can be monitored by levels of intracellular calcium.
GnRHR-HEK293 cells developed by Codex Corp contain human GnRHR reporter gene, which was stably integrated into HEK 293 cells. The compound activation can be detected by fluorescence intensity via calcium flux assay. This cell line has been used to screen the Tox21 10K compound library to identify GnRHR agonists.
GnRHR-Hek293 cells were dispensed at 1500cells/4uL/well in 1536-well black wall/clear bottom plates using a multidrop dispenser. After the assay plates were incubated at a 37 C/5% CO2 incubator for 18 hours, 4 uL of Calcium Dye Solution was added to each well. The plates were incubated at 37 C for 1 hour. For agonist mode, 23 nL of compounds dissolved in DMSO, positive controls or DMSO only was transferred to the assay plate by a pin tool station. The fluorescence intensity in the plates was measured using FDSS 7000EX kinetic plate reader with a filter set of Ex/Em=480/540 for 3 min at 1 sec intervals. Each test compound was measured at 15 concentrations and in triplicates.

Row | SMILES | Potency
1 | Cc1coc2c1CCC(C)C2 (stereo not given) | inactive
2 | Nc1ccc(Oc2ccc(N)cc2)cc1 | inactive
3 | Cc1ncc2n1-c1ccc(Cl)cc1C(c1ccccc1F)=NC2 | inactive
4 | CCOP(=S)(OCC)SCSc1cc(Cl)ccc1Cl | inactive
5 | CN=C=O | inactive
6 | O=C(O)C(F)(F)C(F)(F)C(F)(F)C(F)(F)C(F)(F)C(F)(F)C(F)(F)C(F)(F)C(F)(F)C(F)(F)F | inactive
7 | CCC(C)(CC)c1cc(NC(=O)c2c(OC)cccc2OC)on1 | inactive
8 | CON(C)C(=O)Nc1ccc(Cl)c(Cl)c1 | inactive
9 | OCCCCO | inactive
10 | ClC(Cl)=C(c1ccc(Cl)cc1)c1ccc(Cl)cc1 | inactive
11 | O=Cc1ccc(Cl)cc1Cl | inactive
12 | O=C=NC1CCCCC1 | inactive
13 | O=C(O)C(Cl)Br (stereo not given) | inactive
14 | C[C@]12C=CC3=C4CCC(=O)C=C4CC[C@H]3[C@@H]1CC[C@@H]2O | inactive
15 | O=c1nc(O)n(Cl)c(=O)n1Cl | inactive
16 | CC(C)OC(=O)Nc1cccc(Cl)c1 | inactive
17 | CC(C)(C)C(O)(CCc1ccc(Cl)cc1)Cn1cncn1 (stereo not given) | inactive
18 | O=P1(N(CCCl)CCCl)NCCCO1 (stereo not given) | inactive
19 | COP(=O)(NC(C)=O)SC (stereo not given) | inactive
20 | Cc1ccc2ccccc2c1 | inactive

Row | SMILES | Potency
21 | NCc1cccnc1 | inactive
22 | C=CCN1C[C@H](C)N([C@H](c2ccc(C(=O)N(CC)CC)cc2)c2cccc(OC)c2)C[C@H]1C | inactive
23 | O=C(O)C1C2CCC(O2)C1C(=O)O (stereo not given) | inactive
24 | O=[N+]([O-])c1c(Cl)c(Cl)c(Cl)c(Cl)c1Cl | inactive
25 | CC[n+]1ccccc1 | inactive
26 | O=C(Cl)OCCOCCOC(=O)Cl | inactive
27 | CCC(=O)Nc1ccc(Cl)c(Cl)c1 | inactive
28 | CCCC[N+]1(C)CCCC1 (tested in a mixture with another compound) | inactive
29 | CC(C=O)Cc1ccc2c(c1)OCO2 (stereo not given) | inactive
30 | Nc1cccc(Cl)c1 | inactive
31 | CCC(=O)O[C@@H]1C=C2CCC3C(CCC4(C)C3CC[C@@H]4OC(=O)CC)C2CC1 (stereo not given in full) | inactive
32 | CCCCOCCOP(=O)(OCCOCCCC)OCCOCCCC | inactive
33 | CCOP(=O)(OCC)OCC | inactive
34 | CCCCc1c(C)nc(NCC)[nH]c1=O | inactive
35 | CCC(C)Cl (stereo not given) | inactive
36 | [P]#[In] | inactive
37 | COc1ccc(N)cc1 | inactive
38 | CCCCCCn1cc[n+](C)c1 | inactive
39 | Cc1cnc(C2=NC(C)(C(C)C)C(=O)N2)c(C(=O)O)c1 (stereo not given) | inactive
40 | N#Cc1nn(-c2c(Cl)cc(C(F)(F)F)cc2Cl)c(N)c1S(=O)C(F)(F)F (stereo not given) | inactive
